Experimental findings from PubChem BioAssay (Tox21) are described below.

Assay [1] in a line: qHTS RealTime-Glo MT Cell Viability Assay in HEK293 cells - 16 hour (AID 1224872). For activity change, negative = cytotoxicity: top concentration of the series differs between compounds. Note: nearly all actives have a fitted effect of over 50% in size. Note: potency is the fitted concentration of half-maximal effect. A digest of the protocol: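 Viability tracked continuously by luminescence as live cells reduce a prosubstrate for NanoLuc; HEK293 cells preincubated 5 h, compound-treated at 37 C, and read at 0, 8, 16, 24, 32 and 40 h.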
A short description of assay [2]: qHTS RealTime-Glo MT Cell Viability Assay in HepG2 cells - 8 hour (AID 1224873). Note: nearly all actives have a fitted effect of over 55% in size. The procedure, abridged: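 HepG2 cells mixed with RealTime-Glo MT reagents (NanoLuc plus cell-permeant prosubstrate) were seeded at 600 cells/well, incubated 5 h at 37 C/5% CO2, then pinned with compounds in DMSO; nonlytic luminescence tracked viability during 40 h treatment.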
For orientation: qHTS replaces the single test concentration by a dilution series.

Assay [3] can be described thus: qHTS RealTime-Glo MT Cell Viability Assay in HEK293 cells - 40 hour (AID 1224874). Note: nearly all actives have a fitted effect of over 50% in size. Note: potency is the fitted concentration of half-maximal effect. Conditions: RealTime-Glo luminescence; max response: hits give low values. A digest of the protocol: (§1)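 Kinetic, non-lysing viability readout. Seed HEK293 (600/well) with reagent, incubate 5 h at 37 C/5% CO2, pin 23 nL compound in DMSO, incubate at 37 C, read luminescence at 0, 8, 16, 24, 32, 40 h.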

Assay [4] in a line: A CellTox Green Cytotoxicity Assay to monitor cytotoxicity in HEK293 cells - 24 hour (AID 1224875). For activity change: series mostly up to about 77 µM. Note: nearly all actives have a fitted effect of over 45% in size. Note: potency is the fitted concentration of half-maximal effect. The procedure, abridged:
(§2)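 Real-time, in one plate: 600 HEK293 cells/well with dead-cell DNA dye, pinned compound after 5 h, 37 C incubation over 40 h; viable cells give no appreciable fluorescence.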

The nature of assay [5]: qHTS RealTime-Glo MT Cell Viability Assay in HepG2 cells - 32 hour (AID 1224877). Note: nearly all actives have a fitted effect of over 55% in size. The procedure, abridged:
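Viability was tracked continuously by NanoLuc luminescence from prosubstrate reduced by living HepG2 cells, at successive time points over 40 h of compound exposure. Cells with reagent were preincubated 5 h at 37 °C before compound addition.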

Assay [6] is described as follows: A CellTox Green Cytotoxicity Assay to monitor cytotoxicity in HepG2 cells - 24 hour (AID 1224878). Note: nearly all actives have a fitted effect of over 45% in size. A digest of the protocol: (§3)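 Cytotoxicity was tracked as dead-cell DNA fluorescence in HepG2 cells treated with test compounds at 37 C; each time-point value comes from one kinetic series spanning 0, 8, 16, 24, 32 and 40 h.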
Assay [7] is described as follows: qHTS RealTime-Glo MT Cell Viability Assay in HEK293 cells - 0 hour (AID 1224880). Note: top concentration of the series differs between compounds; nearly all actives have a fitted effect of over 45% in size. The procedure, abridged: as §1
Assay [8] is described as follows: A CellTox Green Cytotoxicity Assay to monitor cytotoxicity in HEK293 cells - 32 hour (AID 1224881). Note: nearly all actives have a fitted effect of over 40% in size. Note: potency is the fitted concentration of half-maximal effect. A digest of the protocol: as §2
A short description of assay [9]: A CellTox Green Cytotoxicity Assay to monitor cytotoxicity in HepG2 cells - 16 hour (AID 1224876). Note: nearly all actives have a fitted effect of over 45% in size. A digest of the protocol: as §3
Assay [10] in a line: A CellTox Green Cytotoxicity Assay to monitor cytotoxicity in HepG2 cells - 40 hour (AID 1224879). Note: nearly all actives have a fitted effect of over 40% in size. The procedure, abridged: as §3

Results filed as inconclusive are left out. Values without a mark were called inactive. Calls of active or inactive are those of the source. Calls come from the whole dose curve; as a rule, active = well fitted curve in the direction sought with a large enough effect in the repeat runs; inconclusive = weak or mixed curves; inactive = no such curve, though single readings can be large; an effect the other way counts as inactive or inconclusive.
% is set by controls: 0 for no effect and ±100 for the full control effect.

With `CC(Oc1c(Cl)cccc1Cl)C1=NCCN1` (stereo not given), the Potency entry in [1], in [4], in [5], in assay [6] and in [8] was “inactive” in each case. The compound was called inactive in assay [2] and in assay [7]. For the same compound, the max response in [3] was -8.42%.
Take `Clc1cccc(-c2cc(Cl)cc(Cl)c2)c1`: the Potency entry in assay [1], in [9] and in assay [5] was “inactive” each time. The outcome in assay [2] and in assay [7] was inactive. Besides, in [3], the max response is -9.77%. Further, the Potency in assay [4] and in [8] was 42.1 µM (active) in each case.
For the compound `C[C@@H](N)C(=O)O`, the Potency result in assay [1], in assay [4], in assay [5], in assay [10] and in assay [8] was “inactive” in each case. Further, the compound was classed as inactive in [2] and in [7]. The max response in [3] was 1.04%.
With `C[C@@H]1CN(c2c(F)c(F)c3c(=O)c(C(=O)O)cn(C4CC4)c3c2F)C[C@H](C)N1`, the activity change, negative = cytotoxicity in [1] was 0.662% [at 15.8 µM]. Further, the viability change, negative = cytotoxic in [2] was -4.32% [at 15.8 µM]. The max response in [3] was 10.3%. For the same compound, the activity change in [4] is 0.295% [at 15.8 µM, hits give high values]. Also, the figures for the cytotoxicity increase in [9], in assay [10] and in assay [8] were -10.9% [at 15.8 µM], -9.16% [at 15.8 µM] and -0.134% [at 15.8 µM], respectively. Moreover, the activity change, negative = cytotoxic in assay [5] is 0.371% [at 15.8 µM].
For the compound `CCN(CC)CC1CCCCN1CC(=O)N1c2ccccc2C(=O)Nc2cccnc21` (stereo not given), the Potency result in assay [1], in [4], in assay [5], in assay [6], in assay [10] and in [8] was “inactive” throughout. Besides, the compound was called inactive in assay [2] and in assay [7]. For the same compound, the max response in assay [3] was 0.471%.
Regarding `Cc1ccc(C(C)C)cc1O`, the Potency result in assay [1], in assay [4] and in assay [5] was “inactive” in each case. Further, the result in assay [2] was inactive. Moreover, the max response in assay [3] is -12%.
For `Cc1cc2nc(N)sc2cc1C`, the Potency result in [1], in assay [4], in [9], in assay [5], in assay [10] and in [8] was “inactive” throughout. Besides, the compound was called inactive in assay [2] and in [7]. The max response in [3] was -0.484%.
With `O=S(=O)(O)C(F)(F)F`, the Potency result in [1], in assay [4], in assay [9], in assay [5], in assay [10] and in assay [8] was “inactive” throughout. Further, the compound was called inactive in assay [2]. The max response in [3] is 7.92%.
Turning to `CC1=C(CC(=O)O)c2cc(F)ccc2/C1=C\c1ccc(S(C)(=O)=O)cc1`, the Potency result in assay [1], in assay [4], in assay [5], in [6], in assay [10] and in assay [8] was “inactive” each time. Further, in assay [2], the outcome was inactive. Further, the max response in [3] is 8.4%.
With `OCc1ccccc1O`, the Potency result in [1], in assay [4], in assay [5], in assay [10] and in assay [8] was “inactive” throughout. Also, the outcome in [2] and in assay [7] was inactive. Besides, the max response in assay [3] was -16.1%.
In the case of `CCN(O)CC`, the Potency entry in assay [1], in assay [4], in assay [5], in [6], in assay [10] and in assay [8] was “inactive” throughout. Also, the result in [2] and in assay [7] was inactive. For the same compound, the max response in assay [3] is 12.4%.
As to `COc1cc(N)c(Cl)cc1C(=O)NC1CCN(Cc2ccccc2)CC1`, the Potency in assay [1] and in assay [3] was 19 µM (active) in each case. The result in assay [2] and in [7] was inactive. In addition, the Potency entry in [4], in assay [5], in [6] and in assay [8] was “inactive” throughout.
As to `O=C(Cl)c1cccc([N+](=O)[O-])c1`, the Potency entry in [1], in assay [4], in assay [5], in [6], in [10] and in assay [8] was “inactive” in each case. Moreover, the result in [2] and in assay [7] was inactive. Further, the max response in assay [3] was 3.57%.
Regarding `CC1CN(c2ccccc2)NC1=O` (stereo not given), the Potency entry in assay [1], in assay [4], in [5], in [6] and in assay [8] was “inactive” each time. Further, the result in assay [2] was inactive. For the same compound, the max response in assay [3] is -13.5%.
As to `CCOC(=O)C(Br)c1ccccc1` (stereo not given), the Potency result in [1], in assay [4], in assay [5], in [6], in [10] and in assay [8] was “inactive” in each case. The compound was classed as inactive in assay [2] and in [7]. Moreover, the max response in assay [3] was 15.2%.
For the compound `NCCCN1CCN(CCCN)CC1`, the Potency entry in [1], in assay [4], in assay [9], in assay [5] and in [8] was “inactive” each time. In addition, the call in assay [2] and in assay [7] was inactive. Moreover, the max response in [3] is 6.33%.
Take `Cc1c[nH]c(=S)[nH]c1=O`: the Potency result in assay [1], in [4], in assay [5], in assay [6], in assay [10] and in assay [8] was “inactive” each time. The call in assay [2] and in assay [7] was inactive. Moreover, in [3], the max response was 22.1%.
On to `CCCC(CCC)(C(=O)OCC)C(=O)OCC`, for which the Potency result in assay [1], in assay [4], in [5], in assay [6], in assay [10] and in assay [8] was “inactive” throughout. Further, the compound was called inactive in assay [2] and in [7]. In assay [3], the max response was 0.553%.
Turning to `CC(=O)N(CC(O)CN(C(C)=O)c1c(I)c(C(=O)NCC(O)CO)c(I)c(C(=O)NCC(O)CO)c1I)c1c(I)c(C(=O)NCC(O)CO)c(I)c(C(=O)NCC(O)CO)c1I` (stereo not given), the Potency entry in [1], in assay [4], in [9], in [5], in assay [10] and in assay [8] was “inactive” each time. Further, the outcome in assay [2] was inactive. Also, the max response in assay [3] was 0.602%.
